MEKK2wt PB1 HTS: raises or lowers MEK5 binding to wildtype human MEKK2 PB1 domain; Q9Y2U5; actives 1.1% (n = 290,000); bead flow cytometry, Alexa488-MEK5 binding to MEKK2 WT; actives lie on both sides; binding response (% of control), % at 10 µM; in the data active means binding response below about 67% or above about 130%
MEKK2mut PB1 HTS: signal of MEK5 binding to mutant human MEKK2 PB1 domain. actives 0.35% (n = 290,000). bead flow cytometry, Alexa488-MEK5 binding to MEKK2 mutant. AID 1530. percent response, % at 10 µM; in the data active means percent response above about 24%, passing the limit was not always enough
VLA-4 inh: inhibition in a human VLA-4 binding assay. inhibition, % (about 7 µM as worked out from the volumes in the protocol). P13612. VLA-4 expressing cells, ligand binding flow cytometry. actives 0.2% (n = 330,000); in the data active means inhibition above about 50%
Target sequence (P13612 whole entry, looked up): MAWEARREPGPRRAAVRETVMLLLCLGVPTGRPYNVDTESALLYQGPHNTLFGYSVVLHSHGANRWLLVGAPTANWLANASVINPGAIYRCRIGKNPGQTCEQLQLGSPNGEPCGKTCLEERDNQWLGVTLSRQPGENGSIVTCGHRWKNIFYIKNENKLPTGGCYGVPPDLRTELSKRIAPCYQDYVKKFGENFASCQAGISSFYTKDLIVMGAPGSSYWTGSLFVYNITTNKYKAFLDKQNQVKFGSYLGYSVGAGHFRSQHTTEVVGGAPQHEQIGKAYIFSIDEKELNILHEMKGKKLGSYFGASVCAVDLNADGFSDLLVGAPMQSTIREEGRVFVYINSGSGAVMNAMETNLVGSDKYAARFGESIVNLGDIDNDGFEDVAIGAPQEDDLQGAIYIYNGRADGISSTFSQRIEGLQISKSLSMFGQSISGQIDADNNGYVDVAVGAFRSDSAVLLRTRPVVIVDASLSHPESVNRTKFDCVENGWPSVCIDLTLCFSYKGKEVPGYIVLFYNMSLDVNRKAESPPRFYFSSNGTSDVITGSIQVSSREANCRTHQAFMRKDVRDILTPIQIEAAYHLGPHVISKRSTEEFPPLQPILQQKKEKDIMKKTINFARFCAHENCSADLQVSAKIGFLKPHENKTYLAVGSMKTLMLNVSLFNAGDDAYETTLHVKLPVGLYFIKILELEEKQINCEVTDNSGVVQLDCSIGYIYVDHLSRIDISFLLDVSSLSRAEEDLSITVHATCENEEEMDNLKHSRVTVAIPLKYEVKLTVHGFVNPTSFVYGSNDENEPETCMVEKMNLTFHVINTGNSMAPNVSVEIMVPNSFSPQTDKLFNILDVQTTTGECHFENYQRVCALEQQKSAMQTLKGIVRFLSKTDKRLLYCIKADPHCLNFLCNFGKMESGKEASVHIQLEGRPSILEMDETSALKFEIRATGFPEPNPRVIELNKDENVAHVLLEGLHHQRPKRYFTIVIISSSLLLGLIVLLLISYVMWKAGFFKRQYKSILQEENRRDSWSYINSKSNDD
MEKK3 PB1 HTS: raises or lowers MEK5 binding to the human MEKK3 PB1 domain | bead-based flow cytometry, Alexa488-MEK5 binding to MEKK3; actives lie on both sides; 0 = blocked by unlabeled MEK5, 100 = vehicle | binding response (% of control), % at 10 µM | actives 1.4% (n = 290,000);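 active means binding response more than 3 SD above or below the average of its plate-row segment, actives on both sides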;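 further: Alexa488 bead fluorescence after subtracting the streptavidin-only scavenger bead signal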
MEKK2wt confirm: raises or lowers MEK5 binding to wildtype human MEKK2, retest; shares compounds with MEKK3 PB1 HTS; bead flow cytometry, Alexa488-MEK5 binding to MEKK2 WT; actives lie on both sides; binding response (% of control), % at 10 µM; actives 2.4% (n = 5,900); in the data active means binding response below about 16% or above about 210%; inactive means in between
MEKK2mut confirm: signal of MEK5 binding to mutant human MEKK2, retest; actives 2% (n = 5,900); shares compounds with MEKK3 PB1 HTS; bead flow cytometry, Alexa488-MEK5 binding to MEKK2 mutant; percent response, % at 10 µM; in the data active means percent response mostly above about 71%, no sharp cut-off; inactive means mostly below about 38%;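 further: higher means compound restores mutant binding toward wildtype level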
MEKK3 confirm: MEKK3-MEK5 PB1 inhibition, single concentration confirmation; shares compounds with MEKK3 PB1 HTS; actives 1.8% (n = 5,900); binding response (% of control), % at 10 µM; bead flow cytometry, Alexa488-MEK5 binding to MEKK3; stronger effect = lower value;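 active means binding response below 72% of control, or above a set upper limit, though filed actives all read lower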;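 further: 100% = DMSO only wells and 0% = binding blocked by excess unlabeled MEK5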
* = called active by the depositor; i = inactive; · = not tested or not shown; [ ] = remark or other dose. Rows were chosen to be rich in hits. Some 2.2% of all compounds tested hit in one or more screens of this group.

SMILES	MEKK2wt PB1 HTS	MEKK2mut PB1 HTS	VLA-4 inh	MEKK3 PB1 HTS	MEKK2wt confirm	MEKK2mut confirm	MEKK3 confirm
C/C(=N\OCC(=O)N/N=C/c1ccc(C)cc1O)c1cccs1	120.0	7.0	6.8	124.0*	109.0	7.0	108.0
Cc1ccc(OCC(=O)NCCCNC(=O)c2ccc(C)nc2)cc1	99.0	-7.0	6.9	98.0	·	·	·
Cc1cccc(OCC(=O)Nc2ccc3c(c2)OCO3)c1C	2.0*[inhibitor]	-15.0	0.9	2.0*[inhibitor]	95.0	-10.0	99.0
Cc1cc(C)c(C#N)c(N2CCSCC2)n1	3.0*[inhibitor]	-31.0	0.6	2.0*[inhibitor]	84.0	-14.0	96.0
Cc1cccc(OCCNC(=O)CCc2ccccc2)c1	·	·	6.3	·	·	·	·
CC(C)c1ccccc1NC(=O)COc1ccc2c(=O)c(Oc3ccc4ccccc4c3)coc2c1	104.0	0.0	5.2	184.0*	101.0	0.0	101.0
Cc1ccc(NS(=O)(=O)c2ccc(OCC(=O)NCc3ccccn3)cc2)cc1	102.0	4.0	-2.3	102.0	·	·	·
Cc1ccccc1OCc1n(CC(=O)OC2CC(C)CCC2C(C)C)c2ccccc2[n+]1C (centres undefined)	159.0*	-3.0	4.8	104.0	175.0	39.0	109.0
C#CCOCCOCCOCCNc1nc(N2CCN(C(=O)[C@H]([C@@H](C)CC)n3cc([C@@H](N)CC(C)C)nn3)CC2)nc(N2CCN(C(=O)[C@H](CCCCN)n3cc([C@@H](N)CC(C)C)nn3)CC2)n1	151.0*	23.0	-1.8	105.0	150.0	25.0	107.0
COC/C=C/C1=CC2=CC(=O)C(C)(OC(=O)c3ccco3)C(=O)C2=CO1 (centres undefined)	72.0*[inhibitor]	-9.0	·	83.0	93.0	-4.0	99.0
COc1ccccc1NC(=O)Cc1nn(C)c(=O)c2ccccc12	100.0	1.0	3.1	99.0	·	·	·
O=C(CSc1nc(=O)n2ccccc2n1)N1CCCc2ccccc21	·	·	8.5	·	·	·	·
Cc1c(CCOC(=O)C2C3CC4CC(C3)CC2C4)sc[n+]1CC(=O)c1ccc(Br)cc1 (centres undefined)	157.0*	21.0	5.7	87.0	180.0	40.0	105.0
CC(=O)O[C@@H]1[C@@H](OC(C)=O)[C@H](n2ccc3cc([N+](=O)[O-])ccc32)OC[C@@H]1OC(C)=O	102.0	4.0	2.8	109.0	·	·	·
CCSC1=NC2(CCCCC2)Nc2sc3c(c21)CCCC3	2.0*[inhibitor]	-16.0	-3.1	3.0*[inhibitor]	97.0	1.0	97.0
Cc1noc(C)c1S(=O)(=O)Nc1ccc(C(=O)NC2CCCCC2)cc1	33.0*[inhibitor]	-32.0	3.6	20.0*[inhibitor]	101.0	6.0	103.0
COc1ccc(NC(C)=O)cc1S(=O)(=O)NCCc1ccccn1	·	·	9.3	·	·	·	·
CN(C)CCCN(C(=O)c1ccco1)c1nc2c(F)cccc2s1	101.0	68.0*	-16.6	62.0*[inhibitor]	107.0	7.0	102.0
COCc1nnc(NC(=O)CCc2ccccc2)s1	2.0*[inhibitor]	-18.0	1.3	2.0*[inhibitor]	101.0	-4.0	100.0
COc1ccc(CC(=O)NC(C)c2ccc3ccccc3c2)cc1 (centres undefined)	107.0	5.0	0.3	102.0	·	·	·
CCc1ccc(-c2nc(CN3CCC(C(=O)NCCN(CC)c4ccccc4)CC3)c(C)o2)cc1	184.0*	15.0	36.5	104.0	148.0	20.0	106.0
Cc1ccc(C)c2nc3sc(C(=O)N4CCOCC4)c(N)c3cc12	90.0	-9.0	2.2	99.0	·	·	·
O=C(O)CNC(=S)N(Cc1ccccc1Cl)C1CCCCC1	63.0	-14.0	18.0	48.0*[inhibitor]	87.0	-11.0	85.0
Cc1ccc(NC(=S)Nc2cccc3cnccc23)c(C)c1	94.0	-2.0	-3.3	99.0	·	·	·
Cc1ccccc1S(=O)(=O)c1cc(C#N)c(=O)[nH]c1N	74.0	-13.0	6.5	69.0*[inhibitor]	102.0	-1.0	101.0
CCN(CCNC(=O)C1CCN(Cc2nc(-c3cccc(Cl)c3)oc2C)CC1)c1ccccc1	188.0*	20.0	7.5	109.0	138.0	15.0	101.0
CCOC(=O)c1ccc(NC(=O)CSc2nnc(C3CCCCC3)n2C)cc1	96.0	7.0	11.0	126.0*	98.0	-2.0	97.0

Screening data from PubChem.
